12-LOX inh – blocks human arachidonate 12S-lipoxygenase | P18054 | purified 12hLO, xylenol orange hydroperoxide absorbance | Potency, µM (series often up to 108 µM), inactives show at the top dose activity change, negative = inhibition, most hits filed as inhibitors | hit rate 1.1% among 580,000; note: % is set by controls: 0 for no effect and ±100 for the full control effect
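Purified human 12hLO (150 nM final) in 25 mM Hepes, 0.01% Triton X-100, pH 7.0 was preincubated 15 min at room temperature with compound. Then 40 uM arachidonic acid was added, 30 min. Hydroperoxide was read by Fe-XO absorbance ratio 573/405 nm.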
HP1b binding inh – inhibitors of HP1-beta chromodomain binding to methylated histone tails | P83916 | AlphaScreen HP1-beta / biotin-H3K9me3 peptide binding | Potency, µM (series often up to 114 µM), for inactives: at the highest dose activity change, negative = inhibition, hits mostly inhibitors | hit rate 0.56% among 390,000; note: nearly all actives have a fitted effect of over 70% in size
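HP1-beta protein (50 nM final) preincubated 30 min at room temperature with biotinylated H3(1-18)K9me3 peptide (50 nM) in PBS pH 7.4, 0.01% Tween-20, then compound added for 30 min. AlphaScreen streptavidin donor/nickel chelate acceptor beads (10 ug/mL final), 30 min dark, luminescence read.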
JMJD2A Tudor – JMJD2A Tudor domain (human) inhibition; hit rate 4.4% among 390,000; Potency, µM (highest dose often 114 µM), for the others: at the highest dose activity change, negative = inhibition, usual class: inhibitors; AlphaScreen JMJD2A-Tudor / H3K4me3 peptide binding; O75164; note: % is set by controls: 0 for no effect and ±100 for the full control effect; nearly all actives have a fitted effect of over 50% in size
Target sequence (O75164 whole entry, looked up, the tested form may be a part): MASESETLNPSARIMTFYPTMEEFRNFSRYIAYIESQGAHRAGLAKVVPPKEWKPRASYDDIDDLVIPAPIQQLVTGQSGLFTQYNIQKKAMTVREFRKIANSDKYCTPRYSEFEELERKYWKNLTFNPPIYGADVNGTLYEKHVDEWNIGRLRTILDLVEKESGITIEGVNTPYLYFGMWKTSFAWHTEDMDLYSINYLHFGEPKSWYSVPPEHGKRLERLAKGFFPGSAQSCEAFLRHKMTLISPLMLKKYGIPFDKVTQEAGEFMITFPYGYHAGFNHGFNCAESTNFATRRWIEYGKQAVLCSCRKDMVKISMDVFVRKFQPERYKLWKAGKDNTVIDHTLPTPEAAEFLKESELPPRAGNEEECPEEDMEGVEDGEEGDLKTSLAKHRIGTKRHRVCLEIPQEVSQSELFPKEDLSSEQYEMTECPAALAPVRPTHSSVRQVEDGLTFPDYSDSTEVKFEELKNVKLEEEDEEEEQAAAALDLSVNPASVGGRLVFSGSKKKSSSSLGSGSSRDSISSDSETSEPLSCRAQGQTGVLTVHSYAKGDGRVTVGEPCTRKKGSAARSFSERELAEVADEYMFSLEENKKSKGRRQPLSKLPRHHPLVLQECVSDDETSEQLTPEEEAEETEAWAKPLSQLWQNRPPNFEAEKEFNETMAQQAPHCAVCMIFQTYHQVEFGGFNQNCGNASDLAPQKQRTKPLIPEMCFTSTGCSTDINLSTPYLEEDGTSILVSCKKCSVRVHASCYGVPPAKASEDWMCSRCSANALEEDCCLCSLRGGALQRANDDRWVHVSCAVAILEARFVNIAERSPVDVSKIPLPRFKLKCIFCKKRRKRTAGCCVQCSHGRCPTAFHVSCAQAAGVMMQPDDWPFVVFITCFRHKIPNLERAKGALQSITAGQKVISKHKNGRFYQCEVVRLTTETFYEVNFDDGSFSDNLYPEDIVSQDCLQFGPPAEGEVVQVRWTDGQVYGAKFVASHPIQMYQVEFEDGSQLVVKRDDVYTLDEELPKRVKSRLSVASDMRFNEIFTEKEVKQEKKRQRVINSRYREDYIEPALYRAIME
Sfp PPTase inh – blocks B. subtilis Sfp PPTase activity; Q9F4F7; Biochemical Sfp PPTase activity, qHTS; Potency, µM, for the others: largest response in the series, negative = inhibition, hits mostly inhibitors; hit rate 3.5% among 310,000; AID 1490;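 note: the enzyme is Sfp with the accession as filed and its product quenches rhodamine fluorescence; 0% = enzyme reaction without inhibitor and -100% = no enzyme wells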
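Fluorescence-quenching assay: 15 nM Sfp-PPTase preincubated 15 min at room temperature with compound, then 5 uM rhodamine-CoA and 12.5 uM BHQ-2-labelled YbbR peptide added. Fluorescence (ex 525/em 598 nm) read at start and after 30 min; difference gives rate.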
BAZ2B block – BAZ2B (human) inhibition; Q9UIF8; AlphaScreen BAZ2B-H3K14Ac peptide displacement; Potency, µM (series often up to 114 µM), for inactives: at the highest dose activity change, negative = inhibition, most hits filed as inhibitors; hit rate 4.4% among 360,000; AID 504333; note: % is set by controls: 0 for no effect and ±100 for the full control effect; nearly all actives have a fitted effect of over 60% in size
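Compounds, titrated to a top concentration of 110 uM, were incubated 30 min at room temperature with preformed BAZ2B/acetyl-K14 H3 peptide complex (50 nM each). Proximity signal was measured by AlphaScreen after 20 min with beads.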
G9a block – blocks human histone lysine methyltransferase G9a; G9a H3K9 monomethylation, AlphaScreen, 2 h; Potency, µM (series often up to 102 µM), inactives show top-dose activity, negative = inhibition, actives largely listed as inhibitors; hit rate 8.8% among 350,000; note: % is set by controls: 0 for no effect and ±100 for the full control effect; nearly all actives have a fitted effect of over 75% in size
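G9a (20 nM) was preincubated 15 min with compound, then reacted 2 h at room temperature with 500 nM biotin-H3K9 peptide and 20 µM SAM. Monomethyl-H3K9 detected by AlphaScreen using anti-H3K9me1 antibody.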
* hit, by the source's call; u = inconclusive; x = no result shown; ! = not active in a repeat; [ ] = remark or other dose. Rows were chosen to be rich in hits. Some 8.7% of all compounds tested hit in one or more screens of this group. Calls come from the whole dose curve; as a rule, active = well fitted curve in the direction sought with a large enough effect; inconclusive = small, poorly fitted or top-dose-only effect, or another doubt; inactive = no such curve, though single readings can be large; an effect the other way counts as inactive or inconclusive. Potency is the fitted concentration of half-maximal effect.

SMILES	12-LOX inh	HP1b binding inh	JMJD2A Tudor	Sfp PPTase inh	BAZ2B block	G9a block
COc1cccc(NC(=O)CN2C(=O)NC3(CCCc4ccccc43)C2=O)c1 (centres undefined)	u	39%	-1%	x	-4%	10µM*
CCN(Cc1ccccc1)C(=O)C1CCN(S(=O)(=O)c2ccc3c(c2)OCCO3)CC1	2%	22%	-13%	4%	-11%	18%
CCCc1[nH]nc2c1C(c1ccc(OC)cc1OC)C(C#N)=C(N)O2 (centres undefined)	0%	38%	-4%	1%	-8%	2%[12.7 µM]
COc1ccc(-c2nc(CN3CCN(C(=O)c4ccco4)CC3)c(C)o2)cc1OC	1%	19%	-19%	6%	14%[57.1 µM]	56µM*
Cc1cccc(NC(=O)c2n[nH]c([N+](=O)[O-])c2Br)c1C	u	43%	-4%	18%	-25%	40µM*
CC(C)c1noc([C@H]2C[C@@H]3C(=O)NCCCCCCN(C(=O)Cc4ccccc4)[C@@H]3C2)n1	39%	x	x	x	x	x
O=C(Nc1nnc(-c2cccs2)o1)c1cccc(C(F)(F)F)c1	-3%	4%	u	14%	1%	19%
CCCSc1ncc(Cl)c(C(=O)N(Cc2ccc(N(C)C)cc2)C2CCS(=O)(=O)C2)n1 (centres undefined)	-23%	-7%	56µM*	x	22µM*	u
CCCCCCCCCCCC[N+](C)(C)Cc1ccccc1	4%[22.9 µM]	x	x	x	x	x
Cc1ccc(C(=O)Nc2ccccc2C(=O)NCc2ccco2)cc1S(=O)(=O)N1CCCCC1	0%	8%	u	5%	-21%	16µM*
COc1cc(NC(=O)c2cccc(Cl)c2)c(OC)cc1NC(=O)CN1CCCCC1	19%	u	u	-6%	-1%	x
Cc1ccc(C#CC[N+]2(CC#Cc3ccc(C)cc3)CCCCC2)cc1	u	22%	-23%	-8%	4%	89µM*
Cc1noc(C)c1S(=O)(=O)N1CC(c2noc(C3CCCN3C)n2)C1 (centres undefined)	42%	x	x	x	x	x
COc1cc2c(cc1OC)CN(Cc1cc(OC)c3c(c1)OCO3)CC2	-20%	-9%	8.9µM*	u	50µM*	u
Nc1nc(N)nc(SCc2cccc(C(F)(F)F)c2)n1	8%	x	x	x	x	x
COc1ccc(CCNC(=O)CCCc2nnc3n(C)c(=O)c4sccc4n23)cc1OC	u	25%	-4%	1%	u	22µM*
CC(C)c1ccc(-c2noc(SCC(=O)N3CCN(c4ccccc4F)CC3)n2)cc1	u	58%	5%	x	8%	4%[59 µM]
Cc1cccc(NC(=S)N/N=C(\c2ccccc2)C(C)C)c1	u	-7%	-28%	-12%	-36%	x
S=c1[nH]nc(CCc2nc3ccccc3[nH]2)n1-c1ccccc1	-8%	16%	-94%	u	-11%	u
CCCNC(=O)c1ccccc1SCc1c(C)noc1C	0%	53%	1%	-11%	79µM*	25µM*
O=C(CN(Cc1cccs1)C(=O)CSc1nnc(COc2ccccc2)o1)NC1CCCC1	5%	32%	-12%	-8%	-8%	-2%[59 µM]
O=C(NCC(c1ccco1)N1CCc2ccccc2C1)C(=O)Nc1ccccc1 (centres undefined)	-1%	8%	-12%	x	1%	50µM*
Cc1csc(Sc2ccc(C(=O)OCC(=O)Nc3ccc(F)cc3[N+](=O)[O-])cc2[N+](=O)[O-])n1	-3%	0%	u	9%	-33%	35µM*
O=C(c1ccc(NC(=S)NCc2ccco2)cc1)N1CCOCC1	-12%	10%	-7%	14%	-18%	45µM*
CC(C)c1ccc(S(=O)(=O)Nc2ccc(O)c(Sc3ncn[nH]3)c2)cc1	u	32%	-7%	-1%	-23%	u
SMILES	12-LOX inh	HP1b binding inh	JMJD2A Tudor	Sfp PPTase inh	BAZ2B block	G9a block
CCc1ccc(NC(=O)c2cc(=O)c3ccccc3o2)cc1	26%	x	x	x	x	x
COC(=O)Nc1[nH]ncc1[N+](=O)[O-]	35µM*	21%	1%	11%	-15%	-2%
O=C(N/N=C/c1cccs1)c1ccccn1	23%	16%	-14%	50µM*	u	6.3µM*
O=C(Oc1ccc(C(=S)N2CCOCC2)cc1Cl)c1ccccc1F	-13%	-14%	-35%	56µM*	-31%	-9%[0.501 µM]
CC(=O)c1ccc2c3c(ccc(O)c13)CC2	-6%	u	45µM*	-10%	35µM*	45µM*
Cc1ccc(C(NC(=O)N2CC(C)OC(C)C2)C(Cl)Cl)cc1F (centres undefined)	u	43%	-8%	7%	34%	79µM*
CN(C)/C=C/C(=O)c1ccc(Oc2ccccc2)cc1	5µM*	23%	-15%	-3%	u	8%[12.7 µM]
O=[N+]([O-])c1cc(C(F)(F)F)ccc1NCCc1c[nH]c2ccc(O)cc12	-28%	u	22µM*	11%	40µM*	u
Cc1cccc(NCc2ccccc2O)n1	10%	38%	-7%	-5%	2%	u
O=C(c1cccc(-n2cccc2)c1)N1CCN(S(=O)(=O)c2c(F)cccc2F)CC1	24%	u	35µM*	12%	2%	67%
Cc1cccc(C)c1NC(=O)CNC(=O)CCc1ncc(-c2ccccc2F)o1	-10%	x	x	x	x	x
Cc1cc2c(cc1C)[n+](C)cn2CC(O)COCc1ccccc1 (centres undefined)	u	5%	u	-3%	7%	5.6µM*
Cn1cc(C=C2C(=O)CC(C)(C)CC2=O)c2ccccc21	-16%	-15%	u	-16%	u	45µM*
O=C(/C=C/c1ccccc1[N+](=O)[O-])Oc1ccccc1	x	x	x	-6%	u	71µM*
O=C(Nc1cccc(OCc2ccncc2)c1)c1ccc[n+]([O-])c1	-36%	x	x	x	x	x
Nc1ccccc1SCC(=O)Nc1nccs1	-27%	34%	4%[57.1 µM]	10%	-2%	u
CC(=O)Nc1ccc(I)cc1C	-20%	x	x	x	x	x
Cc1cc(=O)[nH]c(-n2ncc(C#N)c2N)n1	0%	13%	1.6µM*	56µM*	x	2.8µM*
CC1=C(/C=C/C(C)=C/C=C/C(C)=C/C(=O)O)C(C)(C)CCC1	-17%	25%	-20%	u	u	50µM*!
CCN(CCn1cccn1)Cc1c(C(=O)N2CCCCCCC2)nc2ccc(Cl)cn12	-10%	22%	-11%	-16%	-22%	79µM*
CN(C(=O)CCc1nc2ccccc2c(=O)[nH]1)C1CCCC1	-29%	x	x	x	x	x
C#CCNC(=O)[C@H]1O[C@H](CCN2CCN(Cc3ccccc3)CC2)CC[C@@H]1O	-12%[176 µM]	x	x	x	x	x
